Bim-Mcl-1: inhibitors of Bim peptide binding to Mcl-1, primary screen, biochemical, bead-based flow cytometry, multiplex; Induced myeloid leukemia cell differentiation protein Mcl-1 (Homo sapiens), Q07820; Bim peptide-Mcl-1 binding; inhibition, % at 10 µM; 0.1% of 190,000 active; AID 1009, 2008; in the data active = inhibition above about 40%
Bcl-xL primary: inhibitors of human Bcl-xL, primary screen, biochemical, fluorescence polarization, HTS; Bcl-2-like protein 1 (Homo sapiens), Q07817; GST-Bcl-xL / FITC-Bim BH3 peptide fluorescence polarization; inhibition, % at 10.9 µM; 0.7% of 320,000 active; AID 2129, 2009;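 active = inhibition above the mean of all tested compounds plus 3 SD, cutoff set per campaign, cut at about 30% in these data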;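 note: inhibitors lower millipolarization by displacing the labeled peptide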
Target sequence (Q07817 whole entry, looked up): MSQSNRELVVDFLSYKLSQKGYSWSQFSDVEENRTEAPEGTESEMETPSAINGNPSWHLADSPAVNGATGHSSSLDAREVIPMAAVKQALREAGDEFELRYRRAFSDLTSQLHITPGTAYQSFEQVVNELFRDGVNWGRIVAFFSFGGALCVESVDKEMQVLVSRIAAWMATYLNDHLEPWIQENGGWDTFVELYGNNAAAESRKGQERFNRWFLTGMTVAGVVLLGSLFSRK
Mcl1-Bid inh: Mcl-1/Bid binding inhibitors, primary screen, biochemical, TR-FRET, 1536-well | Induced myeloid leukemia cell differentiation protein Mcl-1 (Homo sapiens), Q07820 | TR-FRET Mcl-1/Bid-Dy647 peptide binding | 0.97% of 220,000 active | inhibition, % at 21.7 µM;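 active = compounds that cut the binding signal by more than half at the single screening dose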;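 note: His-tagged Mcl-1 with europium anti-His antibody binding Bid BH3 peptide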
Mcl1-Noxa inh: Mcl-1/Noxa binding inhibitors, primary screen, biochemical, TR-FRET, 1536-well; TR-FRET Mcl-1/Noxa peptide binding, 2 h; inhibition, % at 21.7 µM; 1.5% of 220,000 active; AID 1022, 2008;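 active = compounds that cut the protein-peptide binding signal by more than 50% relative to plate controls in a single-dose test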;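 note: His-tagged Mcl-1 with rhodamine Noxa BH3 peptide and terbium anti-His antibody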
MCL1 BIM primary: inhibitors of MCL1 binding to BIM-BH3, primary screen, biochemical, fluorescence polarization. GST-MCL1 / FITC-Bim-BH3 fluorescence polarization. 0.68% of 320,000 active. Induced myeloid leukemia cell differentiation protein Mcl-1 (Homo sapiens), Q07820. inhibition, % at 10.9 µM;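 active = inhibition above the mean inhibition of all tested compounds plus 3 SD, set per campaign, cut at about 40% in these data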;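 note: higher means more loss of mP so more displacement of Bim peptide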
GLD-1 RNA inh: GLD-1/TGE RNA complex disruptors, primary screen, biochemical, fluorescence polarization; purified GLD-1 + fluorescein TGE RNA; inhibition, % at 5.96 µM; 0.44% of 320,000 active; AID 2280, 2010;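 active = percent inhibition above a per-plate cutoff, the plate mean of test compounds plus 3 SD, cut at about 30% in these data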
Target sequence (Q17339 whole entry, looked up): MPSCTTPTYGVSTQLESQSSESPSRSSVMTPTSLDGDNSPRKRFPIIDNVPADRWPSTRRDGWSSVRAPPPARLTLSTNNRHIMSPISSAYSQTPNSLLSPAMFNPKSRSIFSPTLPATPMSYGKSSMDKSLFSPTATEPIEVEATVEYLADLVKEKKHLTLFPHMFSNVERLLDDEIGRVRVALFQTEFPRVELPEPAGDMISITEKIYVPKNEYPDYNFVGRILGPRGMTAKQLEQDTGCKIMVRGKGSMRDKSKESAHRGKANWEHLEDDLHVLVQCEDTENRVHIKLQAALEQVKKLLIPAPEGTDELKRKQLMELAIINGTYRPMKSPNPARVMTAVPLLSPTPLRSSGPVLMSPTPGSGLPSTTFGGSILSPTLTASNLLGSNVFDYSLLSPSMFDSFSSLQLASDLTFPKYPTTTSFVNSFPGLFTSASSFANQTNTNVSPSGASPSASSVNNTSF
BCLXL inh confirm: Bcl-xL inhibitors blocking Bim BH3 binding, confirmation, counter-screen for MCL1 inhibitor project, biochemical, fluorescence polarization; AID 2166, 2009; 54% of 1,700 active; shares compounds with MCL1 BIM primary; inhibition, % at 10.9 µM; GST-Bcl-xL / FITC-Bim BH3 peptide FP binding;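 active = inhibition above a cutoff equal to the mean inhibition of all tested compounds plus 3 SD, cut at about 30% in these data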
MCL1 BIM confirm: inhibitors of MCL1 binding to BIM-BH3, confirmation, biochemical, fluorescence polarization, triplicate; shares compounds with MCL1 BIM primary; inhibition, % at 10.9 µM; 61% of 1,700 active; AID 2168, 2009; GST-MCL1 / FITC-Bim-BH3 fluorescence polarization;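 active = inhibition above the average of all tested compounds plus 3 SD, cut at about 40% in these data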
Numbers stand for hits; 0 = inactive; - = no result given; + = active, no number. An excerpt weighted towards active compounds, which were near 2.3% of everything screened.

SMILES | Bim-Mcl-1 | Bcl-xL primary | Mcl1-Bid inh | Mcl1-Noxa inh | MCL1 BIM primary | GLD-1 RNA inh | BCLXL inh confirm | MCL1 BIM confirm
O=C(CNC(=O)c1ccncc1)N/N=C/c1ccccn1 | 0 | 0 | 0 | 0 | 0 | 0 | - | -
Nc1ccc2c(c1)C/C(=C/c1ccco1)C2=O | 0 | 60 | 0 | 0 | 105 | 0 | 97 | 106
O=c1oc2c3c4c(cc2s1)CCCN4CCC3 | 0 | 130 | 0 | 51 | 165 | 76 | 99 | 120
Cc1cccc(CC(=O)Nc2sc(C(C)C)cc2C(=O)N2CCOCC2)c1 | - | 0 | - | - | 0 | 0 | - | -
COc1ccc(OC)c(/C=C/c2nc3ccccc3[nH]c2=O)c1 | - | 78 | - | - | 83 | 75 | 98 | 99
Cc1ccc(N2C(=O)c3cccc4c(N5CCN(C)CC5)ccc(c34)C2=O)c2cccnc12 | 0 | + | 0 | 0 | + | 137 | + | +
O=c1cc(-c2ccc(O)c(O)c2)oc2c1ccc1ccccc12 | - | 0 | - | - | 45 | 0 | 0 | 45
O=[N+]([O-])c1ccccc1-c1ccc(/C=N/n2cnnc2)o1 | 0 | 0 | 0 | 0 | 0 | 0 | - | -
C=CCC1(C(=O)NCCO)CCN(C(=O)OC(C)(C)C)CC1 | - | 0 | - | - | 0 | 0 | - | -
COc1ccc(C(C)=O)cc1COC(=O)CCNS(=O)(=O)c1ccc(C)c(C)c1 | - | 0 | - | - | 0 | 0 | - | -
Cn1ncc([N+](=O)[O-])c1C(=O)Nc1ccc(-c2nc3ccccc3[nH]2)cc1 | 0 | 0 | 0 | 0 | 0 | 0 | - | -
O=C(O)C1Nc2c(Cl)cc(Cl)c(Cl)c2C2C=CCC12 (stereo not given) | - | 65 | - | - | 103 | 0 | 123 | 168
CCOC(=O)CN1C=C(c2ccc3ccccc3n2)C(C[N+](=O)[O-])c2ccccc21 (stereo not given) | 0 | 101 | 0 | 0 | 106 | 0 | 138 | 172
CC(=O)N1CCc2c(sc(NC(=O)c3ccc(S(=O)(=O)N(C)C)cc3)c2C#N)C1 | - | 0 | - | - | 41 | 0 | 38 | 0
Cc1ccc(-c2csc3nnc(SCC(=O)N4CCN(Cc5ccccc5)CC4)n23)cc1 | 0 | 0 | 0 | 0 | 0 | 0 | - | -
Cc1cccn2c(=O)c3cc(C(=O)NC4CCCC4)n(C)c3nc12 | - | 0 | - | - | 0 | 0 | - | -
O=C1c2cccc3c(N4CCCCC4)ccc(c23)C(=O)N1c1ccc(O)cc1 | 0 | 54.1 | 0 | 0 | 68.5 | 36.4 | 59.6 | 71.5
N#C/C(=C\c1cccc([N+](=O)[O-])c1)C(=O)NCC1CCCO1 (stereo not given) | 0 | 61 | 0 | 0 | 50 | 0 | 0 | 0
CCN1CCc2c(sc(NC(=O)Nc3ccc(Cl)c(Cl)c3)c2C(N)=O)C1 | 0 | 39.8 | 0 | 0 | 86.7 | 0 | 54.2 | 56.0
CC(=O)Nc1ccc(Nc2nc(Cl)nc(Nc3ccc(NC(C)=O)cc3)n2)cc1 | 0 | 0 | 0 | 0 | 0 | 0 | - | -
C/C(=N\NC(=O)Cn1cc([N+](=O)[O-])cn1)c1ccc(O)cc1 | - | 0 | 0 | 0 | 0 | 0 | - | -
CCOc1ccc(NC(=O)CN(C)C(=O)C2=COCCO2)cc1OCC | - | 0 | - | - | 0 | 0 | - | -
Cc1nc2ccccn2c1C(=O)N/N=C/c1ccc([N+](=O)[O-])o1 | 0 | 0 | 0 | 0 | 41 | 0 | 0 | 54
CN1CC=C2C(C#N)=C(N)C(C#N)(C#N)C(c3cccc(Cl)c3Cl)C2C1 (stereo not given) | 0 | 83 | 0 | 0 | 88 | 68 | 56 | 61
O=S(=O)(O)c1cc(O)ccc1O | - | 0 | - | - | 0 | 0 | - | -
SMILES | Bim-Mcl-1 | Bcl-xL primary | Mcl1-Bid inh | Mcl1-Noxa inh | MCL1 BIM primary | GLD-1 RNA inh | BCLXL inh confirm | MCL1 BIM confirm
O=S(=O)(c1cc(O)ccc1O)c1cccc2c(S(=O)(=O)c3cc(O)ccc3O)cccc12 | - | 0 | - | - | 46 | 0 | 0 | 52
CSc1nc(C)cc(OCCO)n1 | 0 | 0 | 0 | 0 | 0 | 0 | - | -
Cc1ccc(O)c(N=NC2=C(O)CC(C)(C)CC2=O)c1 | 0 | 0 | 0 | 0 | 0 | 0 | - | -
COc1ccc2oc(=O)c(C(=O)Nc3ccccc3O)cc2c1 | - | 0 | 0 | 0 | 0 | 0 | - | -
O=C1NC(=Nc2ccc(Cl)cc2)/C(=C/c2ccco2)S1 | 0 | 59 | 57 | 66 | 90 | 0 | 38 | 75
COc1ccc(S(=O)(=O)N2CCOC2CNC(=O)C(=O)NCCc2ccccc2)cc1 (stereo not given) | - | 0 | - | - | 0 | 0 | - | -
CCCCn1c(N)c(N(CCOC)C(=O)CN2C(=O)C3CCCCC3C2=O)c(=O)[nH]c1=O (stereo not given) | - | 0 | - | - | 0 | 0 | - | -
O=C(CSc1nc(C2CC2)nc2ccccc12)N1c2ccccc2Sc2ccc(C(F)(F)F)cc21 | 0 | 0 | 0 | 0 | 47 | 0 | 0 | 0
Cc1ccc(C(=O)O)cc1-n1c(=O)n(Cc2ccccc2)c(=O)c2[nH]cnc21 | - | 0 | - | - | 0 | 0 | - | -
CC1=Nc2ccccc2/C1=C\c1nc(-c2ccc(F)cc2)oc1O | 0 | + | 0 | 0 | + | 172 | 92 | 141
COc1cc2c(ccc3cc(OC)c(OC)c(O)c32)cc1O | - | 0 | 0 | 107 | 78 | 0 | 0 | 82
CCN(CC)S(=O)(=O)c1cc(NC(=O)CN2CCN(c3ccccn3)CC2)ccc1C | 0 | 0 | 0 | 0 | 0 | 0 | - | -
O=C(N/N=C/c1ccc(-c2ccc(S(=O)(=O)Nc3ncccn3)cc2)o1)c1cc2ccccc2cc1O | 0 | 0 | 51.0 | 105.7 | 63.6 | 0 | 0 | 57.3
CC(=O)Oc1cc2cccc(OC(C)=O)c(=O)c2c(OC(C)=O)c1OC(C)=O | 0 | 81 | 0 | 66 | 105 | 0 | 0 | 0
COc1cc(CNc2ccc(CNc3ncn[nH]3)cc2)ccc1OCc1ccccc1 | 0 | 0 | 0 | 0 | 0 | 0 | - | -
O=S(=O)(Nc1ccccc1N1CCOCC1)c1c(F)cc(F)cc1Br | - | - | - | - | - | 0 | - | -
O=c1oc(-c2ccc(Br)o2)nc2ccccc12 | 0 | 0 | 0 | 0 | 97.7 | 0 | 0 | 0
COc1ccc(/C=C2\Oc3cc(OC(=O)N4CCOCC4)ccc3C2=O)cc1 | - | 0 | 0 | 0 | 0 | 0 | - | -
CC(C)(C)c1ccc(C(CC(=O)O)NC(=O)c2ccccc2F)cc1 (stereo not given) | 0 | 0 | 0 | 0 | 0 | 0 | - | -
c1ccc(-n2cnc3ccccc32)nc1 | - | 0 | - | - | 0 | 0 | - | -
